# Shown are actives, neighbours in structure and some others; about 0.96% of the full set was active somewhere.
# sdo1 growth: sdo1-depleted yeast growth rescue; S. cerevisiae sdo1-depleted JHY4D growth rescue, OD600 30 h; stronger effect = higher value; pdr5 snq2 efflux-pump mutant strain; z-score at 10 µM; 140,000 tested, 0.21% active;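 active = z-score above 3 at both the 24 hr and the 30 hr optical density reads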;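 also: z-score against mean and SD of all compound wells on the same plate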
# E-sel TNF inh: TNF alpha driven E-selectin expression inhibition; HUVEC TNFa-induced E-selectin immunofluorescence, high content; inhibition, % at 2 µM; 120,000 tested, 0.71% active;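 active = inhibition above the batch mean plus 3 SD, and confirmed as a hit on visual image review, cut at about 43% in these data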;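 also: 0% = TNF-stimulated DMSO wells and 100% = unstimulated control wells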
# sEH inhibitor: inhibitors of human soluble epoxide hydrolase; P34913; inhibition, % at 2 µM; AID 707; recombinant human sEH enzymatic activity assay; 91,000 tested, 0.34% active; in the data active = inhibition above about 80%
# Target sequence (P34913 whole entry, looked up): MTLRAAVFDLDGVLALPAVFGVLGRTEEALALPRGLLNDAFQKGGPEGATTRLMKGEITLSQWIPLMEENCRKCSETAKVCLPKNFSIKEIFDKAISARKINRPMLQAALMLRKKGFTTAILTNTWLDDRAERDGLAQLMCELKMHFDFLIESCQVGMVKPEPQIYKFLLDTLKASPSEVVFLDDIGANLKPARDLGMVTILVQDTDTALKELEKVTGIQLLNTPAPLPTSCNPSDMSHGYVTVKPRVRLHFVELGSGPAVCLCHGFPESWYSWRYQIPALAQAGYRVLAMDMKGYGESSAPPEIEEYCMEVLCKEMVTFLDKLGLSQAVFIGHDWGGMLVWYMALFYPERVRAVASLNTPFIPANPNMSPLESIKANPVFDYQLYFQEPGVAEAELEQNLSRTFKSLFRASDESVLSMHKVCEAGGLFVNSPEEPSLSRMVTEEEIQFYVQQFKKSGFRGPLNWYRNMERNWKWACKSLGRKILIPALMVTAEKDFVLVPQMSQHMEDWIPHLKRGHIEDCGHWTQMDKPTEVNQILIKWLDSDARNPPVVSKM
# cytoskel mod: alters cytoskeleton assembly in HUVEC cells; AID 836; 91,000 tested, 0.18% active; inhibition, % at 2 µM; HUVEC TNFa F-actin phalloidin imaging, high content;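 active = inhibition above the batch mean plus 3 SD and confirmed as a hit by visual image inspection, cut at about 30% in these data, passing the limit was not always enough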
# Phagocytosis inh: macrophage phagocytosis inhibition. AID 1029. inhibition, % at 5 µM. 110,000 tested, 0.07% active. J774A.1 macrophage IgG-bead phagocytosis, imaging;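 active = inhibition above the mean of the plate negative controls plus 5 SD, cut at about 13% in these data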;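 also: phagocytic index as fraction of beads internalized from green versus red external bead signal; plate controls were DMSO negative control for no effect and cytochalasin-D positive control for full effect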
# sEH act: soluble epoxide hydrolase (human) activation; P34913; purified human sEH enzymatic activity, activator screen; activation, % at 2 µM; 91,000 tested, 0.04% active; in the data active = activation above about 37%
# SDO1 rescue DR: SDO1-depleted yeast growth rescue confirmation; OD recovery (no concentration beside the values); AID 949; S. cerevisiae JHY4D (SDO1-depleted) growth rescue, OD600, 30 h; stronger effect = higher value; efflux-deficient strain, SNQ2 and PDR5 mutated; shares compounds with sdo1 growth; 440 tested, 44% active;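 active = yeast growth recovered at 30 hours, either rising with dose fitted slope above 0.001 or with average optical density gain above 0.07, some results past the limit were not filed as active; inactive = growth falling with dose or no effect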;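 also: gain in OD600 from 0 h to 30 h averaged across all seven doses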
# An asterisk follows results filed as active; . = not tested or not shown; + = active, no number; [ ] = remark or other dose.
SMILES,sdo1 growth,E-sel TNF inh,sEH inhibitor,cytoskel mod,Phagocytosis inh,sEH act,others
COc1ccc(CCNC(=O)CC(NS(=O)(=O)c2ccc(NC(C)=O)cc2)C(C)C)cc1OC (stereo unspecified),2.28,1.9,-9.8,-19.5,.,10.6,SDO1 rescue DR=0.0845
C=CCNC(=O)COc1cc(C)ccc1C,-0.4,.,.,.,-4.7,.,
CCOc1ccc(NCc2nc3ccccc3n2CCOc2ccccc2)cc1,-0.87,92.3*,.,.,.,.,
Cc1ccc(N2C(=O)C3C4C=CC(CNC(=S)Nc5ccc(F)cc5)(O4)C3C2=O)cc1 (stereo unspecified),0.03,68.1*,.,.,1.7,.,
COc1cc(C(=O)Nc2ccc(N3CCOCC3)cc2)ccc1OCc1c(C)noc1C,-0.12,-23.9,.,.,-8.7,.,
O=c1cc(CO)oc(C(Nc2ccccn2)c2ccccc2F)c1O (stereo unspecified),.,68.0*,7.4,-1.3,.,-8.2,
O=C(Nc1nc2ccccc2s1)c1ccc(OCC2CCCO2)cc1 (stereo unspecified),-1,.,.,.,-4.4,.,
O=C(O)CSC1=NC(=Nc2ccc(Cl)cc2)C2(CCCCC2)N1c1cccc(C(=O)O)c1,0.74,-11.9,.,.,-0.1,.,
O=C1c2ccccc2C(Nc2ccc(S(=O)(=O)N3CCCCCC3)cc2)N1Cc1ccco1 (stereo unspecified),-1.54,65.7*,-12.9,-2.2,-0.5,11.9,
CC(C)(C)SCCNC(=O)c1ccc(Cl)c(S(=O)(=O)N2CCOCC2)c1,.,-17.7,86.5*,1.9,.,-86.3,
COC(=O)CN1C(=S)N(c2ccc(Cl)cc2)C(=O)C1CC(=O)Nc1ccc(Cl)cc1 (stereo unspecified),-1.72[9 µM],57.0*,-8.9,.,.,10.2,
CCOCCOC(=O)C(C)Oc1ccc(Oc2ncc(Cl)cc2Cl)cc1 (stereo unspecified),6.93*,6.6,.,.,-11.8,.,SDO1 rescue DR=0.106*
CC1CCCN(S(=O)(=O)c2ccc(C(=O)Nc3nnc(-c4ccccc4Cl)o3)cc2)C1 (stereo unspecified),-1.19,-9.3,82.5*,-21.3,-0.7,-82.5,
CCOC(=O)c1c(C)[nH]c(C)c1C(=O)CSc1nc2ccccc2n1CC,0.61,.,.,.,-2.3,.,
Cc1ccc(CO/N=C\Cc2snc(Sc3ncc(C(F)(F)F)cc3Cl)c2C#N)cc1,3.71*,19.5,-6.8,-15.9,-1.9,3.8,SDO1 rescue DR=0.0492
Cc1cc(NS(=O)(=O)c2ccc(NC(=S)NC(=O)c3ccc(C(C)(C)C)cc3)cc2)no1,-0.98,-4.7,.,.,-4.4,.,
Cn1nnnc1SCC(=O)NC1CCCCC1,2.03,-13.5,-9.9,-16.6,-0.6,9.1,SDO1 rescue DR=0.0468
COCCn1c(=NC(=O)c2cc(-c3cccs3)nc3ccccc23)sc2cc(S(N)(=O)=O)ccc21,9.37*,.,.,.,-1.9,.,SDO1 rescue DR=0.0713*
Cc1nc2ccc(C(=O)O)cc2c2c1CC(C)S2 (stereo unspecified),0.78,-7.9,11.3,-0.9,-1.5,-8.9,
CCOc1ccc(N(CC(=O)NCc2ccccc2)S(C)(=O)=O)cc1,5.54*,-53.0,.,.,-0.6,.,SDO1 rescue DR=0.086*
O=C(NCc1ccco1)c1ccc(Br)c(S(=O)(=O)N2CCCCC2)c1,4.66*,9.3,12.5,-7.1,-0.1,-11.0,SDO1 rescue DR=0.0718*
Cc1c(/C=N\NC(=O)c2cccc(F)c2)cnn1C,3.34*,15.4,.,.,-3.2,.,SDO1 rescue DR=0.0956*
CCOC(=O)N1CCN(CC(O)COc2ccc(C)cc2C(C)(C)C)CC1 (stereo unspecified),-0.85,.,.,.,-1.6,.,
COc1ccc(Br)cc1C(=O)Nc1nnn(C)n1,-0.32,7.2,4.1,3.9,.,-5.8,
Cc1ccc(CNC(=O)CCCn2c(=O)[nH]c3ccccc3c2=O)cc1,8.92*,-17.0,4.9,6.6,0.8,-3.8,SDO1 rescue DR=0.0292
SMILES,sdo1 growth,E-sel TNF inh,sEH inhibitor,cytoskel mod,Phagocytosis inh,sEH act,others
COC(=O)C1CCN(C(=O)CCCOc2ccccc2)CC1,1.8,32.6,3.6,-21.0,3.2,-0.7,SDO1 rescue DR=0.044
Cc1cc([N+](=O)[O-])nn1CC(=O)Nc1sc2c(c1C(N)=O)CCCC2,.,80.1*,.,.,.,.,
CCOC(=O)N1CCC(N(CCOC)C(=O)Nc2ccc(Cl)cc2)CC1,-0.41,80.4*,.,.,-0.4,.,
O=C(Cc1ccc(Br)cc1)OCC(=O)N1CCc2ccccc2C1,-0.26,.,.,.,-9.2,.,
CCCNC(=O)c1nc2ncc(Br)cn2n1,1.21,4.1,.,0.8,0.5,.,
Cc1ccccc1NC(NC(=O)OCCn1c([N+](=O)[O-])cnc1C)C(Cl)(Cl)Cl (stereo unspecified),8.32*,.,.,.,5.1,.,SDO1 rescue DR=0.104*
CN(Cc1ccccc1)C(=S)Nc1ccc(OC(F)F)cc1,9.06*,.,.,.,-5.0,.,SDO1 rescue DR=0.0659
CCOc1ccccc1C(=O)Nc1cccc(-c2nnc(-c3ccccc3)o2)c1,-0.34,-12.4,5.9,-12.2,4.9,-6.2,
CC1CCN(C(=O)C2CCC(CNS(=O)(=O)c3cccc4cccnc34)CC2)CC1 (stereo unspecified),9.6*,13.7,14.2,1.2,.,-15.3,SDO1 rescue DR=0.0559
COc1cc(C2C(C#N)=C(N)Oc3cc(C)n(CCc4ccccc4)c(=O)c32)cc2c1OCO2 (stereo unspecified),0.28,95.0*,.,.,-5.4,.,
Cc1cccc(N2CCN(Cc3cn(C)nc3-c3ccccc3F)CC2)n1,.,-4.2,.,.,.,.,
CC(C)NC(=O)c1ccccc1NC(=O)CN(c1ccc2c(c1)OCO2)S(C)(=O)=O,3.07*,1.5,-2.5,1.2,-2.7,-2.9,SDO1 rescue DR=0.068
COc1ccc(C(=O)/C=C/c2cccs2)c(OC(=O)c2cccc([N+](=O)[O-])c2)c1,-1.57,8.4,2.9,-34.5,-0.4,-0.3,
O=C(C1CCCCC1)N(Cc1ccccc1)c1ccccn1,10.6*,23.6,9.9,9.8,-0.5,-7.2,SDO1 rescue DR=0.0783*
O=C(NC(=S)N(CCO)Cc1ccccc1)c1cc(Br)ccc1Cl,.,-9.4,.,.,.,.,
CCOC(=O)CS(=O)(=O)c1nc(-c2ccc(F)cc2)cc(C(F)(F)F)n1,-1.49,57.7*,.,.,-1.3,.,
CCn1c(Cc2ccccc2)nnc1SCC(=O)Nc1cc(C)on1,-0.16,-5.1,-14.4,19.4,1.0,13.8,
CCCCC(=O)Nc1cc(NC(=O)CC)ccc1Cl,3.4*,-7.5,-5.1,8.0,-2.1,3.7,SDO1 rescue DR=0.0451
CCOC(=O)C(C)(C)Sc1nc2c(cnn2-c2ccc(Cl)cc2)c(=O)[nH]1,-1.39,.,12.9,3.3,163.1*[fluoresces],-12.3,
O=C(O)CCCn1c(=O)[nH]c2ccccc2c1=O,-0.36,-17.3,8.5,23.8,-2.5,-7.5,
Cc1ncc([N+](=O)[O-])n1CCOC(=O)NC(NCc1ccccc1)C(Cl)(Cl)Cl (stereo unspecified),0.33,-12.0,-2.0,9.7,.,4.8,
CCOC(=O)CCS(=O)(=O)c1nc(-c2ccccc2)cc(C(F)(F)F)n1,-0.91,48.1,-15.1,-16.6,1.9,14.6,
CCC(C)[C@H](NC(=O)N1CCN(C)CC1)C(=O)OC (stereo partly specified),1.28,.,.,.,-13.5,.,
CCN(CC)S(=O)(=O)c1cc(C(=O)Nc2cccnc2)ccc1Cl,3.27*,4.6,6.8,-9.6,-0.1,-5.1,SDO1 rescue DR=0.0929*

# Screening results (PubChem BioAssay)
